Source: PubChem BioAssay
Active and inactive are the calls of the source.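 Rule for the calls, unless noted: active = normalized viability below 100% at a tested concentration; inactive = the rest.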

What was measured:
[1] = sensitizers of A549 cells to miR-34 induction, primary screen, imaging, A549 dox-inducible miR-34, nuclei and caspase counts (AID 1347080;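 active = compounds whose cell count with miR-34 switched on is under 0.7 times the count with it off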); conditions: A549 miR-34 inducible, Hoechst nuclei count, 48 h
[2] = survival rescue of mitochondrial mutant cells in low glucose, primary screen, MELAS cybrids, Rieske KO mouse fibroblasts, CellTiter-Glo (AID 1508586;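 active = mean z-score across replicates of 1.96 or higher in either the MELAS or the Rieske mutant cell line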;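 note: z relative to plate mean and SD of compound and empty wells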)
[3] = ovarian cancer cell viability with rucaparib, profiling panel, oncology-focused library, rucaparib conditional (AID 1508598); conditions: patient-derived ovarian cancer cells, CellTiter-Glo viability, 144 h, stronger effect = lower value
[4] = biological target: NAD(+) hydrolase SARM1 (Homo sapiens) (UniProt Q6SZW1); assay: SARM1 TIR NADase inhibitors, cell lysate, NAD-Glo luminescence (AID 1508614;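 active = compound whose remaining NAD level is above about 45 nM, limit read from the data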;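 note: higher remaining NAD means stronger inhibition of SARM1 NADase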); conditions: SAM-TIR HEK293T lysate NADase, at 1 µM, stronger effect = higher value
[5] = stronger effect = lower value, cell number ratio, induced over uninduced
[6] = measured here: relative caspase fold change +Dox/-Dox
[7] = measured here: total cells with miR-34 induction, stronger effect = lower value
[8] = measured here: total cells without miR-34 induction
[9] = MELAS cybrid survival, CellTiter-Glo 48 h, stronger effect = higher value
[10] = Rieske KO mouse fibroblast survival, CellTiter-Glo 72 h
[11] = at 0.000305 µM, OCI-C5x cells, with rucaparib 10 µM, 100% = cells with rucaparib alone
[12] = at 0.000305 µM, OCI-C5x cells, without rucaparib
[13] = at 0.000305 µM, OCI-P5x cells, with rucaparib 20 µM, 100% = cells with rucaparib alone
[14] = at 0.000305 µM, OCI-P5x cells, without rucaparib
[15] = at 0.00122 µM, OCI-C5x cells, with rucaparib 10 µM, 100% = cells with rucaparib alone
[16] = at 0.00122 µM, OCI-C5x cells, without rucaparib
[17] = at 0.00122 µM, OCI-P5x cells, with rucaparib 20 µM, 100% = cells with rucaparib alone
[18] = at 0.00122 µM, OCI-P5x cells, without rucaparib
[19] = at 0.00488 µM, OCI-C5x cells, with rucaparib 10 µM, 100% = cells with rucaparib alone
[20] = at 0.00488 µM, OCI-C5x cells, without rucaparib
[21] = at 0.00488 µM, OCI-P5x cells, with rucaparib 20 µM, 100% = cells with rucaparib alone
[22] = at 0.00488 µM, OCI-P5x cells, without rucaparib
[23] = at 0.0195 µM, OCI-C5x cells, with rucaparib 10 µM, 100% = cells with rucaparib alone
[24] = at 0.0195 µM, OCI-C5x cells, without rucaparib
[25] = at 0.0195 µM, OCI-P5x cells, with rucaparib 20 µM, 100% = cells with rucaparib alone
[26] = at 0.0195 µM, OCI-P5x cells, without rucaparib
[27] = at 0.0781 µM, OCI-C5x cells, with rucaparib 10 µM, 100% = cells with rucaparib alone
[28] = at 0.0781 µM, OCI-C5x cells, without rucaparib
[29] = at 0.0781 µM, OCI-P5x cells, with rucaparib 20 µM, 100% = cells with rucaparib alone
[30] = at 0.0781 µM, OCI-P5x cells, without rucaparib
[31] = at 0.313 µM, OCI-C5x cells, with rucaparib 10 µM, 100% = cells with rucaparib alone
[32] = at 0.313 µM, OCI-C5x cells, without rucaparib
[33] = at 0.313 µM, OCI-P5x cells, with rucaparib 20 µM, 100% = cells with rucaparib alone
[34] = at 0.313 µM, OCI-P5x cells, without rucaparib
[35] = at 1.25 µM, OCI-C5x cells, with rucaparib 10 µM, 100% = cells with rucaparib alone
[36] = at 1.25 µM, OCI-C5x cells, without rucaparib
[37] = at 1.25 µM, OCI-P5x cells, with rucaparib 20 µM, 100% = cells with rucaparib alone
[38] = at 1.25 µM, OCI-P5x cells, without rucaparib
[39] = at 5 µM, OCI-C5x cells, with rucaparib 10 µM, 100% = cells with rucaparib alone
[40] = at 5 µM, OCI-C5x cells, without rucaparib
[41] = at 5 µM, OCI-P5x cells, with rucaparib 20 µM, 100% = cells with rucaparib alone
[42] = at 5 µM, OCI-P5x cells, without rucaparib

NAD(+) hydrolase SARM1 (Homo sapiens), sequence (Q6SZW1 whole entry, looked up): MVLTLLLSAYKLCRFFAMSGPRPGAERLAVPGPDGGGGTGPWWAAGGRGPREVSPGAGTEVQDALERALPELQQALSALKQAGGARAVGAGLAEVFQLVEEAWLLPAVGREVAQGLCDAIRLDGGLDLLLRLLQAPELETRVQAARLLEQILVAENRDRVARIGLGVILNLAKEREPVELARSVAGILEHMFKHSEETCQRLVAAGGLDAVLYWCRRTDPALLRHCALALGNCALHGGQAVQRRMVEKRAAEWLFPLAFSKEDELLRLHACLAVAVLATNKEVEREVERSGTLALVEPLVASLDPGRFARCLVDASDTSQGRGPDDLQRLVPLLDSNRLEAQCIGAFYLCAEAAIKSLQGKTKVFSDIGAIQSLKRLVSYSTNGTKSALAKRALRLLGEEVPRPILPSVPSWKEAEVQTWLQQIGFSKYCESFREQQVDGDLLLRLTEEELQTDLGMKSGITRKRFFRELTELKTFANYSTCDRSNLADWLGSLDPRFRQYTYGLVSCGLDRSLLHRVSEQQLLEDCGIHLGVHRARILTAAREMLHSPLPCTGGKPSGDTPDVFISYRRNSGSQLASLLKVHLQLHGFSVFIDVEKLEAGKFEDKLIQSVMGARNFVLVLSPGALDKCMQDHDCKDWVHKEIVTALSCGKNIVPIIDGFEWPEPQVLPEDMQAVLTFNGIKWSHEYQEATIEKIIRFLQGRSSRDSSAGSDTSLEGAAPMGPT

NC(=O)CCCSc1nc(N)nc(-c2c(Cl)cc3c4c(cccc24)COC3)n1
-2.67: z-score [2, 10]
2430: cell count [1, 7]
active: z-score [2, 9] 2.88 | viability [3, 12] 95.8% | viability [3, 17] 98% | viability [3, 18] 96.2% | viability [3, 22] 98.7% | viability [3, 26] 94.9% | viability [3, 28] 98.7% | viability [3, 29] 16.9% | viability [3, 30] 38.5% | viability [3, 31] 74.7% | viability [3, 32] 35.4% | viability [3, 33] 14.5% | viability [3, 34] 8.07% | viability [3, 35] 16% | viability [3, 36] 7.19% | viability [3, 37] 7.31% | viability [3, 38] 5.49% | viability [3, 39] 9.52% | viability [3, 40] 6.09% | viability [3, 41] 4.5% | viability [3, 42] 3.17%
0.479: fold change [1, 6]
inactive: fold change [1, 5] 0.945 | viability [3, 11] 109% | viability [3, 13] 104% | viability [3, 14] 102% | viability [3, 15] 107% | viability [3, 16] 101% | viability [3, 19] 114% | viability [3, 20] 103% | viability [3, 21] 106% | viability [3, 23] 125% | viability [3, 24] 111% | viability [3, 25] 103% | viability [3, 27] 147%
2570: cell count [1, 8]

CCOC(=O)c1[nH]c2cc(Cl)ccc2c1C(C(=O)NC(C)(C)C)N(C=O)Cc1ccc(Cl)cc1 (centres undefined)
2750: cell count [1, 7]
inactive: fold change [1, 5] 0.989 | z-score [2, 9] -0.405 | viability [3, 11] 118% | viability [3, 12] 105% | viability [3, 15] 112% | viability [3, 16] 113% | viability [3, 19] 113% | viability [3, 20] 104% | viability [3, 23] 110% | viability [3, 24] 116% | viability [3, 27] 114% | viability [3, 28] 102% | viability [3, 30] 103% | viability [3, 31] 108% | viability [3, 32] 106% | viability [3, 35] 111% | viability [3, 36] 105% | viability [3, 37] 103% | viability [3, 38] 102% | viability [3, 39] 116% | viability [3, 40] 120% | viability [3, 42] 101%
-1.07: z-score [2, 10]
active: viability [3, 13] 75.1% | viability [3, 14] 82% | viability [3, 17] 66.5% | viability [3, 18] 73% | viability [3, 21] 67.1% | viability [3, 22] 64.8% | viability [3, 25] 69.4% | viability [3, 26] 63.9% | viability [3, 29] 96.7% | viability [3, 33] 99.6% | viability [3, 34] 99.6% | viability [3, 41] 62%
2780: cell count [1, 8]
0.584: fold change [1, 6]

Cc1cc(C)c(-c2csc(NC(=O)c3ccccc3)n2)c(C)c1
active: viability [3, 11] 97.8% | viability [3, 14] 97.3% | viability [3, 16] 97.2% | viability [3, 24] 96.2% | viability [3, 38] 100% | viability [3, 39] 99.6% | viability [3, 41] 86.6% | viability [3, 42] 95.6%
4340: cell count [1, 8]
0.994: z-score [2, 10]
inactive: fold change [1, 5] 0.83 | z-score [2, 9] -0.374 | viability [3, 12] 101% | viability [3, 13] 104% | viability [3, 15] 113% | viability [3, 17] 101% | viability [3, 18] 104% | viability [3, 19] 108% | viability [3, 20] 107% | viability [3, 21] 103% | viability [3, 22] 104% | viability [3, 23] 104% | viability [3, 25] 103% | viability [3, 26] 105% | viability [3, 27] 111% | viability [3, 28] 105% | viability [3, 29] 105% | viability [3, 30] 102% | viability [3, 31] 111% | viability [3, 32] 103% | viability [3, 33] 104% | viability [3, 34] 101% | viability [3, 35] 113% | viability [3, 36] 104% | viability [3, 37] 103% | viability [3, 40] 113%
3610: cell count [1, 7]
0.759: fold change [1, 6]

CC(=O)O[C@@]1(C(C)=O)CC[C@H]2[C@@H]3C=C(C)C4=CC(=O)CC[C@]4(C)[C@@H]3CC[C@@]21C
0.828: fold change [1, 6]
active: viability [3, 11] 94.9% | viability [3, 13] 96.4% | viability [3, 16] 97.6% | viability [3, 17] 99.8% | viability [3, 21] 99.9% | viability [3, 22] 96.3% | viability [3, 24] 99.3% | viability [3, 25] 96.9% | viability [3, 26] 93.1% | viability [3, 27] 98.1% | viability [3, 28] 94.7% | viability [3, 32] 90.3% | viability [3, 33] 92.2% | viability [3, 34] 89.7% | viability [3, 36] 92.1% | viability [3, 37] 89.9% | viability [3, 38] 82.2% | viability [3, 40] 93.9% | viability [3, 41] 84.5% | viability [3, 42] 82.1%
inactive: fold change [1, 5] 0.871 | z-score [2, 9] -0.515 | viability [3, 12] 104% | viability [3, 14] 104% | viability [3, 15] 107% | viability [3, 18] 100% | viability [3, 19] 102% | viability [3, 20] 101% | viability [3, 23] 100% | viability [3, 29] 100% | viability [3, 30] 100% | viability [3, 31] 116% | viability [3, 35] 116% | viability [3, 39] 111%
0.339: z-score [2, 10]
7070: cell count [1, 8]
6160: cell count [1, 7]

N#Cc1ccc2[nH]cc(CCCCN3CCN(c4ccc5oc(C(N)=O)cc5c4)CC3)c2c1
6440: cell count [1, 7]
inactive: fold change [1, 5] 0.968 | z-score [2, 9] -0.594 | remaining NAD [4] 10 nM
6650: cell count [1, 8]
0.515: fold change [1, 6]
-0.181: z-score [2, 10]
